Assay results from PubChem BioAssay (NCATS).
Inconclusive results are not listed. Active and inactive are the calls of the source. Calls come from the whole dose curve; as a rule, active = well fitted cell-killing curve with a large enough effect; inconclusive = small, poorly fitted or top-dose-only effect, or effect the other way; inactive = flat fitted curve, though single readings scatter.

Experiments:
Test in all cases: Primary qHTS to identify gynecologic anti-cancer compounds using libraries of approved drugs and bioactive compounds (AID 1345084); note: nearly all actives have a fitted effect of over 55% in size
Details in all cases: Gynecologic cancer cell panel viability, ATPlite luminescence, 48 h; series mostly up to 57.5 µM
[1] = system: SKOV3
Summary of the method: (§1)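 Cells, 1,000 per well, plated 16 h, then exposed 48 h at 37 C to compounds. Viability by ATPlite luminescence after 15 min at room temperature.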

[2] = system: Tov-21-G
Summary of the method: as §1

[3] = system: Tov112D
Summary of the method: as §1
% is set by controls: 0 for no effect and ±100 for the full control effect.

C/C=C/C=C/C=C/C(=O)O[C@@H]1[C@@H](OC)C2=C(C(=O)N(C(C)C(=O)O)C2)[C@@]2(C)CCCC(C)(C)[C@H]12 (stereo not given in full)
inactive: Potency [1] | Potency [2] | Potency [3]

CC(C)c1nc(N(C)S(C)(=O)=O)nc(-c2ccc(F)cc2)c1/C=C/[C@@H](O)C[C@@H](O)CC(=O)O
inactive: Potency [1] | Potency [2] | Potency [3]

CC(/C=C/C1(O)C(C)CC(O)CC1(C)C)OC1OC(CO)C(O)C(O)C1O (stereo not given)
inactive: Potency [1] | Potency [2] | Potency [3]

CC[C@H](C)/C=C(C)/C=C/C(=O)Cc1cc(O)c(C)c(O)c1C=O
inactive: Potency [1] | Potency [2] | Potency [3]

CC(C)=CC/C=C(/C)[C@H]1CC[C@]2(C)[C@@H]1[C@H](O)CC1[C@@]3(C)CC[C@H](O)C(C)(C)[C@@H]3[C@@H](O[C@@H]3O[C@H](CO)[C@@H](O)[C@H](O)[C@H]3O[C@@H]3O[C@@H](C)[C@H](O)[C@@H](O)[C@H]3O)C[C@]12C (stereo not given in full)
inactive: Potency [1] | Potency [2] | Potency [3]

CC1(CO)CC[C@]2(C(=O)O[C@@H]3O[C@H](CO)[C@@H](O)[C@H](O)[C@H]3O)CC[C@]3(C)C(=CCC4[C@@]5(C)C[C@H](O)[C@H](O[C@@H]6OC[C@@H](O)[C@H](O)[C@H]6O)[C@@](C)(CO)C5CC[C@]43C)C2C1 (stereo not given in full)
inactive: activity change, negative = cytotoxicity [1] 2.79% [at 11.6 µM] | activity change, negative = cytotoxicity [2] 4.01% [at 11.6 µM] | activity change, negative = cytotoxicity [3] -0.665% [at 11.6 µM]

CC1(C)CC[C@]2(C(=O)O[C@@H]3O[C@H](CO)[C@@H](O)[C@H](O)[C@H]3O)CC[C@]3(C)C(=CCC4[C@@]5(C)C[C@@H](O)[C@H](O)[C@@](C)(CO)C5CC[C@]43C)C2C1 (stereo not given in full)
inactive: Potency [1] | Potency [2] | Potency [3]

C/C=C1\[C@H](O[C@@H]2O[C@H](CO)[C@@H](O)[C@H](O)[C@H]2O)OC=C(C(=O)OC)[C@H]1CC(=O)OC
inactive: Potency [1] | Potency [2] | Potency [3]

O=S(=O)(Nc1ccc(C(O)(C(F)(F)F)C(F)(F)F)cc1)c1cccs1
inactive: Potency [1] | Potency [2] | Potency [3]

Cc1ncc([N+](=O)[O-])n1CC(O)CN1CCOCC1 (stereo not given)
inactive: Potency [1] | Potency [2] | Potency [3]

COc1ccc([C@@H]2N[C@H](C(=O)O)Cc3c2[nH]c2ccccc32)cc1CN1CCN(c2ccccc2F)CC1
inactive: Potency [1] | Potency [2] | Potency [3]

CC1=C2C=C(CO)C(CO)CCC2(C)CCC1=O (stereo not given)
inactive: Potency [1] | Potency [2] | Potency [3]

CN(C)c1cccc(-c2c3c(=O)n(-c4ccccc4Cl)[nH]c3cc(=O)n2C)c1
inactive: Potency [1] | Potency [2] | Potency [3]

COc1cc(/C=C/c2cc(O)cc(O[C@@H]3O[C@H](CO)[C@@H](O)[C@H](O)[C@H]3O)c2)ccc1O
inactive: Potency [1] | Potency [2] | Potency [3]

CC1OC(OC2C(CO)OC(OCC3OC(OC(=O)C45CCC(C)(C)CC4C4=CCC6C7(C)CCC(OC8OC(C(=O)O)C(O)C(OC9OC(CO)C(O)C(O)C9O)C8O)C(C)(C)C7CCC6(C)C4(C)CC5)C(O)C(O)C3O)C(O)C2O)C(O)C(O)C1O (stereo not given)
inactive: activity change, negative = cytotoxicity [1] 21% [at 6.55 µM] | activity change, negative = cytotoxicity [2] 0.671% [at 6.55 µM] | activity change, negative = cytotoxicity [3] 0.769% [at 6.55 µM]

CC[C@H](/C=C/[C@@H](C)[C@H]1CC[C@H]2[C@@H]3CC=C4C[C@@H](O)CC[C@]4(C)[C@H]3CC[C@]12C)C(C)C
inactive: activity change, negative = cytotoxicity [1] 8.88% [at 6.55 µM] | activity change, negative = cytotoxicity [2] 16.8% [at 6.55 µM] | activity change, negative = cytotoxicity [3] -1.77% [at 6.55 µM]

COC(=O)C12C(=O)C(C)=C(O)C1(C)C(C)=CC1C34CCC(OC3=O)C(C)(C)C4CCC12C (stereo not given)
inactive: Potency [1] | Potency [2] | Potency [3]

CC(=O)Oc1cc2c(s1)CCN([C@H](C(=O)C1CC1)c1ccccc1F)C2
inactive: Potency [1] | Potency [2] | Potency [3]

CN1CC[C@@H](NC(=O)Nc2ccc(C#N)cc2)C[C@@H]1c1nc2ccccc2[nH]1
inactive: Potency [1] | Potency [2] | Potency [3]

COc1ccc2c3c1O[C@H]1C[C@@H](O)C=C[C@@]31CCN(C)C2
inactive: Potency [1] | Potency [2] | Potency [3]
